TEAD-YAP inh: TEAD-YAP interaction inhibition, primary screen, TEAD-YAP interaction inhibitor project, luminescence, HEK-TIYL cells; actives 1.4% (n = 640,000); inhibition, % at 9.12 µM; TEAD-Gal4/YAP UAS-luciferase luminescence; in the data active means inhibition above about 32%;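 further: 0% = median of test compound wells and 100% = reference inhibitor wells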
GPR151 activ: activators of human GPR151, primary screen, cell-based, PathHunter beta-arrestin, luminescence; G-protein coupled receptor 151 (Homo sapiens), Q8TDV0; PathHunter beta-arrestin GPR151 cells; activation, % at 11.2 µM; actives 1% (n = 650,000); AID 1508602, 2020; in the data active means activation above about 4.9%;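 further: 0% = median of compound wells and 100% = cells with positive control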
Target sequence (Q8TDV0 whole entry, looked up): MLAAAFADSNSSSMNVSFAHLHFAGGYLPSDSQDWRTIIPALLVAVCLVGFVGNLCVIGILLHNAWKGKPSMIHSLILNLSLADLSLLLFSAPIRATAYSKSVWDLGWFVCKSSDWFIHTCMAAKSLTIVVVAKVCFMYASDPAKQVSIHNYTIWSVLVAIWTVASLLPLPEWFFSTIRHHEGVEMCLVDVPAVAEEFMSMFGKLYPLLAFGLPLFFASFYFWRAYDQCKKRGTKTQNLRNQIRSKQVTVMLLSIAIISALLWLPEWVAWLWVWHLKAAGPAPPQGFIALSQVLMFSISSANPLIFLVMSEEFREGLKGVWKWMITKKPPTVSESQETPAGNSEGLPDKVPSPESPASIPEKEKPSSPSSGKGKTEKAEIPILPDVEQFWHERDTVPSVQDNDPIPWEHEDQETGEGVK
FBW7 act: FBW7 E3 ligase activators, primary screen, biochemical, AlphaScreen, human. F-box/WD repeat-containing protein 7 (Homo sapiens), Q969H0. AlphaScreen FBW7–phospho-cyclin E peptide binding, activator screen. normalized activity (activation), % at 26.1 µM. actives 0.13% (n = 650,000); in the data active means normalized activity above about 1.9%;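 further: purified mutant Fbw7 with reduced substrate affinity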
MITF inh: MITF inhibitors, primary screen, biochemical, AlphaScreen, human | inhibition, % at 2.6 µM | actives 0.91% (n = 650,000) | AlphaScreen MITF homodimerization, bead proximity signal | AID 1259374, 2018; in the data active means inhibition above about 50%;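 further: 0% = vehicle wells with protein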
* = called active by the depositor. This is a sample that favours compounds with a hit; in the whole collection about 3.4% have one here.

SMILES	TEAD-YAP inh	GPR151 activ	FBW7 act	MITF inh
O=S(=O)(c1cccc(-c2nnc(SCCOc3ccccc3)o2)c1)N1CCCCC1	9	1	0	-16
COCCNC(=O)c1ccc2c(c1)N=C(C)c1c(C)ccc(C)c1S2	74*	0	0	6
Cc1ccc(NS(=O)(=O)c2cc(C(=O)O)cc(C)c2C)cc1	6	-1	0	-11
COCCNC(=S)N/N=C/c1ccc(O)c(O)c1O	5	0	-1	107*
CN(C)c1ccc(NC2=CC(=O)N(CCc3ccccc3)C2=O)cc1	3	2	0	2
COc1ccc(C2Nc3ccccc3C(=O)N2c2ccc(Cl)cc2)cc1CSc1ccccn1 (stereo not given)	-62	-2	0	-9
Cc1ccc(S(=O)(=O)N(C)c2ccc(C(=O)N3C(C)CCCC3C)cc2)cc1 (stereo not given)	48*	5	1	11
CC(C)CC(=O)Nc1ccc(C(=O)COC(=O)c2ccccc2NS(C)(=O)=O)cc1	6	1	0	26
O=C(O)C(NS(=O)(=O)c1ccc([N+](=O)[O-])cc1)c1ccccc1 (stereo not given)	4	2	0	16
COc1cc(/C=C/C(=O)Nc2ccc3nc(N4CCN(c5ncccn5)CC4)cc(C)c3c2)cc(OC)c1OC	42*	2	0	1
CCN(CC)C(=O)C1CCCc2c1[nH]c1ccc(Cl)cc21 (stereo not given)	59*	2	0	2
O=C(c1cc(COc2ccc3ncccc3c2)on1)N1CCC(O)CC1	3	0	0	7
COc1ccc2c(c1)C(=NNC(N)=S)c1cc(OC)ccc1-2	50*	0	0	44
N=c1nc2n(c3ccccc13)Cc1ccccc1-2	71*	-1	0	7
OCC1CCCN1c1nc(NCc2nc3ccccc3[nH]2)c2ncn(-c3ccccc3)c2n1 (stereo not given)	48*	1	0	9
CCC(Sc1nc2cc(OC)c(OC)cc2c(=O)n1CCc1ccc(Cl)cc1)C(=O)Nc1cccc(Cl)c1 (stereo not given)	7	0	0	-7
O=C(/C=C/c1ccccc1Cl)NC(=S)NNC(=O)c1cccs1	-51	5	0	11
O=C(Nc1ccc(F)cc1)c1cccc(S(=O)(=O)N2CCCc3ccccc32)c1	40*	1	0	9
CSc1nc2c(c(=O)[nH]1)C(c1cccc(F)c1)C1=C(CCCC1=O)N2 (stereo not given)	5	0	0	20
CCOc1ccccc1C1CC(=O)Nc2cc(C)c(C)cc21 (stereo not given)	41*	-1	0	-7
Oc1ccccc1C(Nc1nccs1)c1ccc2cccnc2c1O (stereo not given)	24	2	-2	41
CC(=O)c1ccc2c(c1)[C@@H]1C=CC[C@@H]1[C@H](c1cc3c(cc1Br)OCO3)N2	53*	-1	0	-2
O=C(CSCc1ccc(Cc2ccc(CSCC(=O)Nc3ccccc3)cc2)cc1)Nc1ccccc1	35*	-1	0	11
C=CCn1c(C)cn2c3c(=O)n(CC(C)C)c(=O)n(C)c3nc12	6	1	0	-7
COc1ccc(NC(=O)CCS(=O)(=O)Cc2ccccc2)c([N+](=O)[O-])c1	58*	0	0	-7
SMILES	TEAD-YAP inh	GPR151 activ	FBW7 act	MITF inh
CS(=O)(=O)N(CC(=O)Nc1ccc(F)c(Cl)c1)c1ccccc1F	11	0	0	0
Cc1c(CN2C(=O)c3cccc(N4CCN(C(=O)CC(C)(C)C)CC4)c3C2=O)cnn1C	-9	-1	0	-11
Cc1ccc(NC(=O)c2c(O)c3c([nH]c2=O)CCCC3)cc1	2	-1	0	2
CCOC(=O)C(O)(c1ccc(N(CC)C(=O)c2ccccc2)cc1)C(F)(F)F (stereo not given)	3	-1	2.6*	18
COCC(C)n1c(C)cc(C(=O)COC(=O)c2cccn2C)c1C (stereo not given)	67*	-2	0	11
O=C(Nc1nc2c(s1)CN(Cc1ccccc1)CC2)c1ccc2ccccc2c1	33*	4	0	5
Cc1ccc(CC(=O)Nc2nc3c(s2)CCCC3)cc1	26	0	0	-9
CCOC(=O)/C(C(N)=O)=C(\O)C(=O)/C=C(\O)c1ccc(C)cc1	-5	1	0	0
NC(=O)N/N=C/c1cccc(C(=O)O)c1O	3	1	0	-6
COC(=O)/C=C1/N/C(=N\c2nc3ccccc3o2)NC1=O	7	0	0	19
CCOc1ccc(/C=C2\C(=O)ON=C2c2ccccc2)cc1	-5	0	0	6
N#Cc1ccc(-c2ccccc2)nc1SCc1ccccc1F	43*	2	0	-7
O=C(N/N=C/c1ccc([N+](=O)[O-])o1)c1ccccc1	-5	1	0	7
CC(=O)N(/C=C1\Sc2ccccc2C1=O)c1ccc(C)c(C)c1	86*	-3	0	4
Cc1cc(C)c2c(c1)-c1c(ssc1=S)C(C)(C)N2C(=O)C(C)C	17	-1	0	52*
Cc1sc2ncnc(NCCc3ccc4c(c3)OCCO4)c2c1C	57*	1	1	17
CC(C)c1ccc(/C=N/Nc2ncnc3nc[nH]c23)cc1	52*	0	0	7
CCN(CC)CCCNCC(=O)N1c2ccccc2Sc2ccccc21	40*	-2	0	8
Fc1ccc(C2=NNC(=NC3CC3)SC2)cc1F	65*	-7	0	3
CN(CC(=O)Nc1ccc(Cl)cc1)C(=O)CCl	71*	0	0	-13
CNc1nc(Nc2ccc(C)c(C)c2)c2nccnc2n1	6	-2	1	0
CSc1ccccc1NC(=O)CN(c1ccc(Oc2ccccc2)cc1)S(C)(=O)=O	-1	2	0	-8
Cc1ccc(C)c(NS(=O)(=O)c2c(C)ccc3nsnc23)c1	-5	1	0	-9
NNC(=O)c1cccc(N2CCCC2=O)c1	-22	0	0	-7
Oc1cccc(-c2cnc3c(N4CCOCC4)nccn23)c1	80*	0	-1	10
O=C(Nc1nnc(N2CCCC2)s1)Nc1ccccc1F	-74	0	0	-3
COc1cc(OC)c(OC)cc1/C=N\NC(=O)c1cc(O)c(O)c(O)c1	-2	1	0	66*
O=C1c2ccccc2C(=O)c2c1ccc(C(=O)OCC(=O)N1CCCCC1)c2[N+](=O)[O-]	8	0	0	-10
CCN(CCO)C(=O)c1sc2ncnc(NCCc3ccccn3)c2c1C	5	0	0	13
